According to PubChem BioAssay AID1508622 (National Center for Advancing Translational Sciences (NCATS), 2021):
Active and inactive are the calls of the source. Where a call stands in place of a potency, no number is given. Calls come from the whole dose curve; as a rule, active = well fitted activation curve with a large enough effect; inconclusive = small, poorly fitted or top-dose-only effect; inactive = no such curve, though single readings can be large or run the other way.

Assay: Confirmatory qHTS for Identification of Small Molecule Activators of Huntingtin-Antisense Promoter Activity
Settings: HEK293 HTT-AS promoter firefly luciferase reporter, 24 h; series mostly up to 57.5 µM
Method in brief: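 HEK293 luciferase reporter cells, 2,500/well, cultured 24 h, then exposed to compounds at up to 57.5 uM final for 24 h at 37C. Firefly luciferase luminescence read; normalized to vehicle (0%) and zero RLU (-100%).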
Potency is the fitted concentration of half-maximal effect.

Structure (SMILES)	Potency
COc1ccc(CCNC(=O)c2ccc3c(c2)CCN3S(=O)(=O)c2ccc(C)cc2)cc1	inactive
CCc1ccc(OCC2c3cc(OC)c(OC)cc3CCN2C(=O)COc2ccccc2)cc1 (stereo not drawn)	inactive
COC[C@H](NC(=O)c1cnc(C)s1)C(=O)N[C@@H](COC)C(=O)N[C@@H](Cc1ccccc1)C(=O)[C@@]1(C)CO1	inactive
O=C(CN1CCCN(S(=O)(=O)c2ccc(Br)cc2)CC1)Nc1cccc(C(F)(F)F)c1	inactive
CCC(C(=O)NCCc1ccc(SC)cc1)n1nc(C)c2c(C)n(-c3ccc(C)cc3)nc2c1=O (stereo not drawn)	inactive
Cc1ccc(CNC(=O)c2ccc(CSc3nc4ccncc4n3Cc3ccc(C)cc3)cc2)cc1	inactive
Cc1ccc(C(=O)Nc2nnc(SCc3cc(=O)c4c(C)ccc(C)c4[nH]3)s2)cc1	inactive
COc1ccc(OC)c(CCNC(=O)C(C)n2nc(C)c3c(C)n(-c4ccc(C)cc4)nc3c2=O)c1 (stereo not drawn)	inactive
COc1ccccc1C(=O)N1c2ccccc2C(C)(c2ccc(Cl)cc2)CC1(C)C (stereo not drawn)	inactive
Cc1ccc(C(=O)NCc2ccc3c(c2)CCN3C(=O)c2ccc(C)cc2)cc1	inactive
O=C(Nc1cccc(F)c1)c1cnc2sc(N3CCCC3)nn2c1=O	inactive
CCCSCCCNC(=O)c1cc2n(n1)CCCN(Cc1ccc(C)cc1)C2=O	inactive
COc1ccccc1C1C=C(c2ccc(F)cc2)Nc2nc(-c3ccc(Cl)cc3)nn21 (stereo not drawn)	inactive
O=C(NCc1ccc(F)cc1)c1ccc(CS(=O)(=O)c2ccc(Cl)cc2)o1	inactive
CCOc1ccccc1CNC(=O)C(CC)n1nc(C)c2c(C)n(-c3ccccc3)nc2c1=O (stereo not drawn)	inactive
Cc1cc(NC(=O)NCc2ccc3c(c2)CCN3C(=O)c2ccccc2)ccc1Br	inactive
CCCc1cc(N2CCN(c3ccccc3F)CC2)n2cnnc2n1	inactive
O=C(NCCSc1c(-c2ccccc2)[nH]c2ccccc12)c1ccc(S(=O)(=O)N2CCOCC2)cc1	inactive
CC1Cc2cc(S(=O)(=O)NCc3ccc(F)cc3)ccc2N1C(=O)C1CCC1 (stereo not drawn)	inactive

Structure (SMILES)	Potency
CCOc1ccc(CCNC(=O)c2cccc(-n3c(C)nc4cccnc43)c2)cc1	inactive
CCOCCCNC(=O)Nc1cc(C(=O)NCc2ccc(C(C)C)cc2)ccc1N1CCCC1	inactive
Cc1ccc(C)c(NC(=O)C(=O)NCC(c2cccnc2)N2CCN(c3ccc(F)cc3)CC2)c1 (stereo not drawn)	inactive
Cc1ccccc1CN1CCc2nc(N3CCN(c4ccccn4)CC3)ncc2C1	inactive
Cc1cccc(-n2c(-c3ccco3)nc3c(cnn3-c3ccccc3C)c2=O)c1	inactive
CCCCc1nc2cc(C=CC(=O)NO)ccc2n1CCN(CC)CC	8.49 µM (active)
CCCCCN1C(C(=O)c2ccccc2)=C(OC(=O)CC)c2ccccc2S1(=O)=O	inactive
CCc1ccc(NC(=O)C2CCCN(S(=O)(=O)c3ccc(F)cc3)C2)cc1 (stereo not drawn)	inactive
C[n+]1cc2c3c(ccc2c2ccc4cc5c(cc4c21)OCO5)OCO3	inactive
Cc1ccc(SCc2nc(-c3ccc(C(=O)NCC(C)c4ccccc4)cc3)oc2C)cc1 (stereo not drawn)	inactive
FC(F)(F)c1cccc(N2CCN(c3nc4ccccc4n4cnnc34)CC2)c1	inactive
CCc1cccc(C)c1NC(=O)CCCN1C(=O)C(c2ccccc2)Oc2cccnc21 (stereo not drawn)	inactive
CCc1ccc(OCC(=O)NCC(c2ccc(Cl)cc2)N2CCOCC2)cc1 (stereo not drawn)	inactive
Cc1ccc(C(=O)Nc2nc(-c3nnn(-c4cccc(Cl)c4C)c3C)ns2)cc1C	inactive
COc1ccccc1C(=O)Nc1nc2n(n1)C(c1ccc(F)cc1)C=C(c1ccc(Cl)cc1)N2 (stereo not drawn)	inactive
COc1ccc(-c2nc(CSCC(=O)N3CCN(c4cc(Cl)ccc4C)CC3)c(C)o2)cc1	inactive
O=C(c1ccc(CS(=O)c2ccccc2Cl)o1)N1CCN(c2cccc(C(F)(F)F)c2)CC1 (stereo not drawn)	inactive
COc1ccc(-c2noc(CSc3nc4ccccc4[nH]3)n2)cc1OC	inactive
COc1ccc(-c2nc(CSCC(=O)NCCc3ccc(OC)c(OC)c3)c(C)o2)cc1	inactive
